Experimental data reported in PubChem BioAssay (NCATS).
Inconclusive results are not listed. Active and inactive are the calls of the source. Unless noted, calls follow the shape of the dose curve; as a rule, active = well fitted curve in the direction sought with a large enough effect; inconclusive = small, poorly fitted or top-dose-only effect, or another doubt; inactive = no such curve, though single readings can be large; an effect the other way counts as inactive or inconclusive.

How the values were obtained:
[1] = Cell Viability - BJ (AID 421; calls by dose curve;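 also: potency is read from the fitted curve at half-maximal effect; cells exposed to compound for 40 hours at 37 °C before readout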); details: BJ fibroblast viability, qHTS
How it was run: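 Quantitative HTS: ATP depletion in BJ cells after 40 hr compound exposure in complete culture medium, detected with CellTiter-Glo; AC50 from standard Hill fits.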

[2] = Cell Viability - Hek293 (AID 427;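 active = compounds whose dose-response curve shows a full or clear partial loss of cell viability, called from curve shape rather than a numeric limit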;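 also: potency is read from the fitted curve at half-maximal effect; cells exposed to compound for 40 hours at 37 °C before reading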); details: qHTS
How it was run: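 AC50 values derive from Hill-modelled concentration-response of ATP-based luminescence, normalized between DMSO-only and 100 uM tamoxifen controls. Cells were exposed in complete culture medium for 40 hr at 37 °C before detection.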

[3] = Cell Viability - HepG2 (AID 433; calls by dose curve;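 also: potency is read from the fitted curve at half-maximal effect; potency for ATP loss meaning cytotoxicity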); details: qHTS
How it was run: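 HepG2 cells, 1500 per well, treated 40 hr at 37 °C in complete medium; viability from intracellular ATP by CellTiter-Glo luminescence. Normalized to DMSO and 100 uM tamoxifen; AC50 from Hill fit of qHTS concentration-response.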

[4] = Cell Viability - MRC5 (AID 434; calls by dose curve;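 also: potency is read from the fitted curve at half-maximal effect; potency reflects cytotoxicity seen as loss of intracellular ATP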); details: MRC5 lung fibroblast viability, qHTS
How it was run: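 qHTS cytotoxicity in human lung fibroblast MRC5 cells; 40 hr treatment, 37 °C; cellular ATP by luciferase luminescence; DMSO = 0%, 100 uM tamoxifen = 100% inhibition; Hill-fit AC50.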

[5] = Cell Viability - N2a (AID 540); details: N2a mouse neuroblastoma cell viability; at 92.2 µM (top of the series);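 also: plate controls were DMSO alone for no effect and tamoxifen control for full effect; nearly all actives have a fitted effect of over 45% in size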
How it was run: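 Mouse neuroblastoma N2a cells (1500/well) were preincubated 5 hr at 37 °C, then exposed to compounds for 40 hr at 37 °C in complete medium. Viability was read as intracellular ATP by CellTiter-Glo luminescence; AC50 from Hill fits.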

[6] = Cell Viability - HUV-EC-C (AID 542); also: % is scaled to controls: 0 for no effect and ±100 for the full control effect; nearly all actives have a fitted effect of over 35% in size
How it was run: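 HUV-EC-C normal human vascular endothelial cells, 1000 cells/well, pre-incubated 5 hr at 37 °C, then exposed to compounds for 40 hr at 37 °C in complete medium. Viability measured as intracellular ATP by CellTiter-Glo luminescence; AC50 from Hill fits.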

[7] = Cell Viability - H-4-II-E (AID 543); also: % is scaled to controls: 0 for no effect and ±100 for the full control effect; nearly all actives have a fitted effect of over 35% in size
How it was run: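 Rat hepatoma H-4-II-E cells (1500/well) were plated, incubated 5 hr at 37 °C, then exposed to compounds for 40 hr at 37 °C. Cellular ATP was read by CellTiter-Glo luminescence; AC50 came from Hill-equation fits of concentration-response data.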

[8] = Cell Viability - SH-SY5Y (AID 544); details: SH-SY5Y neuroblastoma cell viability; viability change, negative = cytotoxic: at 92.2 µM (top of the series); also: nearly all actives have a fitted effect of over 55% in size
How it was run: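 Human neuroblastoma SH-SY5Y cells (1500/well) in complete medium were exposed to compounds for 40 hr at 37 °C; intracellular ATP was then quantified by CellTiter-Glo luminescence after 20 min at room temperature. AC50 came from Hill-equation concentration-response fits.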

[9] = Cell Viability - Renal Proximal Tubule (AID 545); details: renal proximal tubule cells viability; at 91.7 µM (top of the series), primary cells of rat origin unless noted; also: nearly all actives have a fitted effect of over 40% in size
How it was run: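 Rat renal proximal tubule primary cells, 1000/well, exposed to compounds for 40 hr at 37 °C in complete medium; cellular ATP read by CellTiter-Glo luminescence. AC50 from concentration-response fitted with standard Hill equation.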

[10] = Cellular Toxicity (caspase-3) HepG2 (AID 654);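 also: cells exposed to compound for 16 hours before reading; 0% = DMSO alone and 100% = caspase signal from 100 µM tamoxifen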
How it was run: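 HepG2 cells (1500/well) in complete medium were treated with compounds for 16 hr at 37 °C. Caspase-3/7 activity was then read as luminescence from peptide-aminoluciferin cleavage. AC50 came from Hill fits, normalized to DMSO and 100 uM tamoxifen.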

[11] = Cellular Toxicity (caspase-3) Jurkat (AID 655); details: Jurkat caspase-3 activation, luminescence, DMSO = 0%, tamoxifen = 100%; at 92.2 µM (top of the series);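 also: cells exposed to compound for 16 h at 37 °C before reading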
How it was run: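 Jurkat cells (5000/well) in complete medium exposed 16 h at 37 C; caspase-3/7 activity read by Caspase-Glo luminescence after 20 min at room temperature. Normalized to DMSO and 100 uM tamoxifen; AC50 from Hill fits.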

[12] = Cellular Toxicity (caspase-3) HUV-EC-C (AID 656)
How it was run: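 HUV-EC-C cells (1000/well) in complete medium, compound-treated 16 h at 37 °C; caspase-3/7 activity read by Caspase-Glo 3/7 luminescence. Normalized to DMSO (basal) and 100 uM tamoxifen (100%); AC50 from Hill-equation concentration-response fits.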

[13] = Cellular Toxicity (caspase-3) SHSY5Y (AID 657)
How it was run: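 SH-SY5Y human neuroblastoma cells, 1500/well, exposed to compound for 16 hours at 37 °C in complete medium. Caspase-3/7 activity read by Caspase-Glo luminescence after 1 hr at room temperature, normalized to DMSO and 10 uM staurosporine; AC50 from Hill fit.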

[14] = Cellular Toxicity (caspase-3) BJ (AID 658);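 also: 0% = DMSO basal and 100% = 10 µM staurosporine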
How it was run: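 Readout: Caspase-Glo 3/7 luminescence increase in BJ cells after 16 hr treatment at 37 °C. Staurosporine and tamoxifen served as positive controls; AC50 values came from Hill modelling of data normalized to DMSO and 10 uM staurosporine.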

[15] = Cellular Toxicity (caspase-3) MRC-5 (AID 659);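 also: 0% = DMSO basal and 100% = 10 µM staurosporine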
How it was run: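 Concentration-dependent caspase 3/7 activation is measured in human normal lung fibroblasts (MRC-5) following 16-hour treatment. AC50 values come from standard Hill-equation modeling of luminescence normalized to DMSO and 10 uM staurosporine.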

[16] = Cellular Toxicity (caspase-3) SK-N-SH (AID 661);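 also: 0% = DMSO basal and 100% = 10 µM staurosporine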
How it was run: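 SK-N-SH human neuroblastoma cells (1500/well) were treated with compounds for 16 hr at 37 °C in complete medium; caspase 3/7 activity was read by Caspase-Glo luminescence. AC50 came from Hill fits of data normalized to DMSO and 10 uM staurosporine.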

[17] = Cellular Toxicity (caspase-3) H-4-II-E (AID 663);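 also: cells exposed to compound for 16 hr before readout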
How it was run: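 Apoptosis induction is scored as increased luminescence from caspase 3/7 substrate cleavage in rat hepatoma H-4-II-E cells exposed to compound for 16 hr. Activity is scaled between DMSO and 100 uM tamoxifen.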

[18] = Cellular Toxicity (caspase-3) Hek293 (AID 664);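 also: cells exposed to compound for 16 h at 37 °C before readout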
How it was run: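 HEK293 cells were exposed to compounds in complete medium for 16 hr at 37 °C, then caspase-3/7 activity was read by Caspase-Glo 3/7 luminescence after 20 min at room temperature. Data normalized to DMSO and 100 uM tamoxifen; AC50 from Hill fits.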

[19] = Cellular Toxicity (caspase-3) NIH 3T3 (AID 666);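 also: caspase signal read after 16 h compound exposure; 0% = DMSO basal and 100% = 100 µM tamoxifen stimulation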
How it was run: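 Mouse NIH 3T3 fibroblasts (1000 cells/well) were treated with compound for 16 hr at 37°C in complete medium; caspase-3/7 activity was read by Caspase-Glo luminescence. Normalized to DMSO and 100 uM tamoxifen; AC50 from Hill fits.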

[20] = Cellular Toxicity (caspase-3) Renal Proximal Tubule (AID 667); details: renal proximal tubule cells; at 91.7 µM (top of the series), primary cells freshly taken from rat, solvent-only wells 0%, staurosporine 100% unless noted;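 also: cells exposed to compound for 16 hours at 37 °C before detection; 0% = DMSO basal and 100% = 10 µM staurosporine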
How it was run: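 Freshly isolated primary rat kidney proximal tubule cells, 1000/well, treated 16 hr at 37 °C, then Caspase-Glo 3/7 luminescence after 1 hr. Normalized to DMSO and 10 uM staurosporine; AC50 from Hill fit.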

[21] = target: Cytochrome P450 3A4 (Homo sapiens) (UniProt P08684); experiment: qHTS Assay for Inhibitors and Substrates of Cytochrome P450 3A4 (AID 884); also: % is scaled to controls: 0 for no effect and ±100 for the full control effect; nearly all actives have a fitted effect of over 50% in size
Sequence of Cytochrome P450 3A4 (Homo sapiens) (P08684 whole entry, looked up): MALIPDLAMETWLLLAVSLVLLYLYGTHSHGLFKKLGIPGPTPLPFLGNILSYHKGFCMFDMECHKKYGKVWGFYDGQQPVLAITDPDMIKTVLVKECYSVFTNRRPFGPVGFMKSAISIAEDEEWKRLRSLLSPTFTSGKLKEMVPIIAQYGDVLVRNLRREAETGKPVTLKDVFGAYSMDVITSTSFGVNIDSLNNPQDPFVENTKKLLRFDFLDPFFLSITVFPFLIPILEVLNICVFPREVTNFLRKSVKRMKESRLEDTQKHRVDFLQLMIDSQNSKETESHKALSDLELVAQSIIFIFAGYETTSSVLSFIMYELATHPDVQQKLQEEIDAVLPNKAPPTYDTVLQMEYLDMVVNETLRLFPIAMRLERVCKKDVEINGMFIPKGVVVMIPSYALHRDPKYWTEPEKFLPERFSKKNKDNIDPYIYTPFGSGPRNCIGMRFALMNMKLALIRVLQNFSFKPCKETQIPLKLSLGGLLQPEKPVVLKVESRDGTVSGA
How it was run: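 20 nM human CYP3A4 with 25 uM Luciferin-PPXE (at KM) in 200 mM KPO4, preincubated 10 min with compound; NADPH regeneration started a 60 min RT reaction. Luciferin detected by luminescence, normalized to 57 uM ketoconazole as full inhibition.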

CCCOC(=O)c1ccccc1C(=O)OCCC
inactive: Potency [1] > 92 µM | Potency [2] > 92 µM | Potency [3] > 92 µM | Potency [4] > 92 µM | activity change, negative = cytotoxicity [5] -15% | Potency [6] | Potency [7] | Potency [8] | activity change, negative = cytotoxicity [9] -1.75% | outcome [10] | caspase-3 activation [11] -1.2% | outcome [12] | outcome [13] | outcome [14] | outcome [15] | outcome [16] | outcome [17] | outcome [18] | outcome [19] | caspase-3 activation [20] 0.709% | Potency [21]
